IL1B secr inh: blocks inflammasome-driven IL-1 beta release; THP-1 LPS/ATP IL-1B secretion, AlphaLISA, 16 h; stronger effect = lower value; activity change, % at 57.5 µM; 4.7% of 360,000 active; AID 743279; in the data active = activity change below about -50%; inconclusive = mostly about -30% to -49%
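THP-1 cells pretreated 1 hr with compounds (up to 57.5 uM final), then stimulated with LPS (250 ng/mL final) plus ATP (1.25 mM final); secreted IL-1B measured by AlphaLISA after 16 hr, decreased signal indicating inhibition.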
HT1080NT lethal: kills 2HG-producing HT-1080-NT fibrosarcoma cells; HT-1080-NT fibrosarcoma viability, CellTiter-Glo ATP luminescence, 48 h; Potency, µM (top dose mostly 46.1 µM), for the others: top-dose activity, negative = less viability, most hits filed as cytotoxic; 1.6% of 360,000 active; AID 686970;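 note: NT is the 2HG producing partner of a matched IDH1 knockdown line; potency is the fitted concentration of half-maximal effect; 0% = DMSO-treated cells and -100% = media-only wells without cells; nearly all actives have a fitted effect of over 55% in size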
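HT-1080-NT; 750 cells/well; 5% FBS RPMI; 48 h compound, 37 degrees C; CellTiter-Glo luminescence; curve fitting and curve-class assignment.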
DT40 TDP1 no CPT: qHTS for Inhibitors of human tyrosyl-DNA phosphodiesterase 1 (TDP1): qHTS in cells in absence of CPT; Potency, µM (top dose mostly 46.2 µM), inactives show at the highest dose activity change, negative = growth inhibition, actives largely listed as inhibitors; 15% of 420,000 active; AID 686978, 2013; DT40 Tdp1-/- hTDP1 cells, no CPT, ATP luminescence, 48 h; note: potency is the fitted concentration of half-maximal effect; nearly all actives have a fitted effect of over 55% in size
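Seeded 400 DT40-hTDP1 cells/well (vehicle DMSO, no 20 nM CPT); pinned compounds; ≥48 hr at 37 °C; CellTiter-Glo luminescence as viability measure.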
HT1080 IDH1KD tx: kills HT-1080 cells with IDH1 knockdown; HT-1080 IDH1 knockdown viability, ATP luminescence, 48 h; Potency, µM (titrated, usually from 46.1 µM), without a hit: at the top dose activity, negative = toxicity, most hits filed as cytotoxic; 2% of 360,000 active;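 note: potency is the fitted concentration of half-maximal effect; 0% = DMSO wells and -100% = cell-free medium wells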
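% activity derives from luminescence (CellTiter-Glo), normalised to DMSO and no-cell wells. HT-1080-IDH1KD cells, 750/well, had 48 h compound exposure at 37 °C.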
uPA surface inh: inhibitors of cell surface uPA generation; 0.31% of 330,000 active; Potency, µM (top dose mostly 38.3 µM), for the others: at the highest dose activity change, negative = inhibition, usual class: inhibitors; cell surface uPA generation assay, qHTS; AID 540303; active = well fitted inhibition curve with a large enough effect; inconclusive = small, poorly fitted or top-dose-only effect; inactive = no such curve, though single readings can be large or run the other way; tested in mouse RAW 264.7 cells; note: potency is the fitted concentration of half-maximal effect; nearly all actives have a fitted effect of over 55% in size
TDP1 cell CPT: growth inhibition of DT40 Tdp1-/-;hTDP1 cells with camptothecin (screen for TDP1 inhibitors); chicken DT40 Tdp1-/-;hTDP1 cells + 20 nM CPT, ATP luminescence, 48 h; Potency, µM (titrated, usually from 46.2 µM), without a hit: top-dose activity change, negative = growth inhibition, hits mostly inhibitors; 12% of 420,000 active; AID 686979; note: potency is the fitted concentration of half-maximal effect; nearly all actives have a fitted effect of over 55% in size
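Chicken DT40 Tdp1-/- cells complemented with human TDP1, 400 cells/well, exposed to compounds plus 20 nM camptothecin for at least 48 h at 37 C; viability read as ATP content by CellTiter-Glo luminescence.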
* = called active by the depositor; i = inactive; ? = inconclusive; nt = no result given; [ ] = another dose, or the depositor's remark. Most compounds without a hit are left out; they make up all but 19% or so of the library. Unless noted, calls come from the whole dose curve; as a rule, active = well fitted curve in the direction sought with a large enough effect; inconclusive = small, poorly fitted or top-dose-only effect, or another doubt; inactive = no such curve, though single readings can be large; an effect the other way counts as inactive or inconclusive. Unless noted, % is set by controls: 0 for no effect and ±100 for the full control effect.

SMILES	IL1B secr inh	HT1080NT lethal	DT40 TDP1 no CPT	HT1080 IDH1KD tx	uPA surface inh	TDP1 cell CPT
CCOC(=O)C1=C(COC(=O)C2CC(=O)N(c3ccccc3CC)C2)NC(=O)NC1C (configuration not stated)	7	7%	10%	6%	nt	-1%
COc1cccc(S(=O)(=O)N(C)C[C@H]2OCc3cnnn3CCCC(=O)N([C@@H](C)CO)C[C@H]2C)c1	-14	2%	-16%	8%	nt	3%
Cc1ccc(CN2CCSc3ccc(C(=O)NCC4CCCO4)cc32)cc1 (configuration not stated)	-14	3%	?	-9%	2%	?
Cc1nc(N2CCN(C(=O)c3ccco3)CC2)c2c3c(sc2n1)CC(C)CC3 (configuration not stated)	-7	-16%	16µM*	?	2.8µM*	21µM*
CC1(Cc2ccccc2OC(F)(F)F)C(=O)Nc2ccc(OC(F)(F)F)cc21 (configuration not stated)	?	?	21µM*	21µM*	nt	21µM*
O=C(Cn1ncc2c([nH]c3ccccc32)c1=O)NCc1cccc(Cl)c1	nt	nt	-13%	nt	nt	-4%
CCOC(=O)c1[nH]c2ccc(OC)cc2c1NC(=S)N1CCN(C(=O)OCC)CC1	0	0%	-4%	-2%	4%	3%
Cc1c(Cl)cccc1NC(=S)N1CCCCCC1	1	-9%	18µM*	0%	-2%	?
O=C1CC/C=C\C[C@@H](CC(=O)N(CCO)Cc2ccccc2)C(=O)N[C@H](Cc2c[nH]c3ccccc23)CO1	2	?	?	10%	12%	16µM*
CC(=O)Nc1ccc(S(=O)(=O)NC2(C(F)(F)F)NC(=O)N(CCc3ccc(F)cc3)C2=O)cc1 (configuration not stated)	nt	nt	-10%	nt	nt	-11%
O=C(Cn1cnc2c(NCc3ccccc3)ncnc21)NCc1ccccc1	85	8.2µM*	2.9µM*	6.5µM*	?	4.1µM*
Cc1cc(SCC(=O)NCc2ccccc2Cl)nc(=O)[nH]1	nt	nt	-5%	nt	nt	10%
Cc1cc(C(=O)CSc2nc3ccccc3c(=O)[nH]2)c(C)n1CC1CCCO1 (configuration not stated)	-18	?	10µM*	-19%	-5%	13µM*
COC(=O)c1ccc(NC(=O)c2c(NCc3ccc(C)o3)sc3c2CCCC3)cc1	nt	nt	?	nt	nt	15µM*
NC1C(N)C(N)C1N (configuration not stated)	nt	9%	-14%	4%	nt	8%
O=C(O)c1cc(S(=O)(=O)N2CCN(c3ccccn3)CC2)ccc1Cl	11	-1%	13%	16%	-2%	18%
CN(C)c1ccc(/C=C/c2cc3ccccc3c[n+]2C)cc1	nt	nt	0.1µM*	nt	nt	0.089µM*
Cc1ccc(S(=O)(=O)N2CCOCC2)cc1C(=O)NCCN1C(=O)S/C(=C\c2ccccc2Cl)C1=O	?	2%	?	3%	-7%	?
COc1ccc(COc2cc(-c3cccc(OC)c3)nc3ccc(NC(=O)c4ccc(OC)cc4)cc23)cc1	80	5.2µM*	3.3µM*	4.6µM*	?	2.6µM*
Cn1c(=O)n(CCO)c(=O)c2c1nc(Br)n2Cc1ccccc1	-1	-9%	?	-8%	25%	-23%
C#CCNC(=O)C1=C[C@@H](c2ccc(C(F)(F)F)cc2)[C@H](CCCO)[C@@H](OCC)O1	19	2%	?	2%	7%	23µM*
COc1ccc2c(c1)-c1nc(-n3ncc(C(=O)NCC4CCCN(C)C4)c3C3CC3)ncc1CC2 (configuration not stated)	nt	nt	-18%	nt	nt	4%[9.04 µM]
C[C@]12C=CC(=O)N[C@@H]1CC[C@@H]1[C@@H]2CC[C@]2(C)[C@@H](C(=O)Nc3cc(C(F)(F)F)ccc3C(F)(F)F)CC[C@@H]12	nt	nt	-11%	nt	nt	-13%
Cc1ccc(F)cc1C(=O)N1CCCCC1c1cc(C(=O)Nc2cccc(C#N)c2)no1 (configuration not stated)	2	1%	21µM*	0%	nt	29µM*
O=C1NC(=Nc2ccccc2)S/C1=C\C=C\c1ccco1	-7	?	9.2µM*	?	-7%	8.2µM*
SMILES	IL1B secr inh	HT1080NT lethal	DT40 TDP1 no CPT	HT1080 IDH1KD tx	uPA surface inh	TDP1 cell CPT
CCOC(=O)c1[nH]c(C)c(CCC(=O)N2CCN(c3cccc(C)c3C)CC2)c1C	nt	nt	18µM*	nt	nt	15µM*
CCC(C)C(NC)C(=O)O (configuration not stated)	nt	nt	11%	nt	nt	-4%
COc1ccc(NCc2ccc(OC)c(Cn3ccnc3)c2)c(OC)c1	-69*	-5%	?	-7%	-12%	-29%
CC(C)(C)c1ccc(CCC2OCC(C[N+]3(C)CCOCC3)O2)cc1 (configuration not stated)	nt	1%	2.1µM*	16%	-1%	1.8µM*
CC1=NN(C(=O)c2ccccc2F)C(O)(c2ccc(Cl)cc2)C1 (configuration not stated)	-11	3%	?	-10%	-7%	?
CC1(C(=O)NCc2cccc3ccccc23)CCN1Cc1ccc2ccccc2c1 (configuration not stated)	-5	?	18µM*	?	nt	18µM*
COC(=O)c1ccccc1NC(=O)CSc1nc2ccsc2c(=O)n1CCCCC(=O)O	9	-1%	-23%	-3%	nt	-28%
CCC/C=C/c1ccc(CN2C(CC(C)C)C(=O)N(Cc3cn(CC4CCCCC4)nn3)CCS2(=O)=O)cc1 (configuration not stated)	-3	?	23µM*	-19%	nt	?
CSCCC(NS(=O)(=O)c1ccccc1F)C(=O)Nc1ccncc1 (configuration not stated)	11	13%	1%	-2%	-18%	4%
Cc1ccn2c(C(=O)CSc3ccc(Cl)cc3)c(C)nc2c1	14	-2%	21µM*	-3%	-2%	23µM*
CC1=NOC(=O)/C1=C/c1ccc(O)c(Br)c1	-19	16%	?	6%	-3%	11%
Cc1cc(SCC(=O)Nc2cccc(S(=O)(=O)NC3=NCCCCC3)c2)nc2ccccc12	-57*	0%	?	-8%	?	?
CC(C)C(=O)N1c2ncnn2C2(CCCCC2)[C@@H]2CCCC[C@@H]21	nt	nt	10µM*	nt	nt	16µM*

High-throughput results (PubChem BioAssay)
